# In PMC4336329 (PLoS ONE, 2015):
# Among all 310,000 compounds or so, about 14,000 (4.5%) showed an effect of 50% or more. The effect is printed as a negative number. Many of the other results were omitted from the sample, so strong results are more common in it than they were.
# Biological target: human ether-à-go-go-related gene (hERG) potassium channel (human, UniProt Q12809)
# Assay: primary screen, population patch clamp on CHO cells stably expressing hERG; higher = less effect of the substance
# 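Also: peak tail current of the secondary pulse compared with the same well before compound.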
# Chain of human ether-à-go-go-related gene (hERG) potassium channel (Q12809 whole entry, looked up): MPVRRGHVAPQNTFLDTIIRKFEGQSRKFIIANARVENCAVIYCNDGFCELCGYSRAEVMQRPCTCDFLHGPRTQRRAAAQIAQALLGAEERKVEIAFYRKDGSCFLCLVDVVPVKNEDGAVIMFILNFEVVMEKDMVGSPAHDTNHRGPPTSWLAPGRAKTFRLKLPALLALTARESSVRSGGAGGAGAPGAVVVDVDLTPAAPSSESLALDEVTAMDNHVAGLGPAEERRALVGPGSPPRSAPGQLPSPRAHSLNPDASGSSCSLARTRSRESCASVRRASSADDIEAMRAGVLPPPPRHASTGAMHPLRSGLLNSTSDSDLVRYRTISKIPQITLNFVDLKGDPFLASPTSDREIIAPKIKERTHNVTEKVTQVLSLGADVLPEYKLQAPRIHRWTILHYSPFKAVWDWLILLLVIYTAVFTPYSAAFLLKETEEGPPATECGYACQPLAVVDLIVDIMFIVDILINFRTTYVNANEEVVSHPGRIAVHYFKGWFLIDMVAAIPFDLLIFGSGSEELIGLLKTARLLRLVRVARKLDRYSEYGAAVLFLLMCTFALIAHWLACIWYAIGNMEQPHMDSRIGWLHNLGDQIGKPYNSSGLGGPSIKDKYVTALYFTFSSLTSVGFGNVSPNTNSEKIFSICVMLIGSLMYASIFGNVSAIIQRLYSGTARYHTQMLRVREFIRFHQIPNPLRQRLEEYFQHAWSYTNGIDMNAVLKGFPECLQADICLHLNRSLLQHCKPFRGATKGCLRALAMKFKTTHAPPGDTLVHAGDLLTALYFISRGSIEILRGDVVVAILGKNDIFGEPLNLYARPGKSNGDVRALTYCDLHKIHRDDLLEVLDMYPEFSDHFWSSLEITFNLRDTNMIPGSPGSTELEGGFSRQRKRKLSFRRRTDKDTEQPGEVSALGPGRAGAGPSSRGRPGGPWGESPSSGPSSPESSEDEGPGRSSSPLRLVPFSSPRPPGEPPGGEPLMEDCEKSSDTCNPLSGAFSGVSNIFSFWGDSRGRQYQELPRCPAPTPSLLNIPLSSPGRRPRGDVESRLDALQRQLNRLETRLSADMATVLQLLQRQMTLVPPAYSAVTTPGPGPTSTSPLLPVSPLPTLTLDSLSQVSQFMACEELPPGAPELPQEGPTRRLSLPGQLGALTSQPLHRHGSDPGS
row,Compound,"hERG current change (%, negative = inhibition) at 10uM"
1,CC(C)[C@H](NC(=O)N1CCn2c1nc1ccccc12)C(=O)N[C@@H](C(=O)O)c1ccccc1,17.7%
2,CCCn1c(N)c(C(=O)COC(=O)CNC(=O)c2ccc(C)c(C)c2)c(=O)n(C)c1=O,-78.1%
3,CCOC(=O)C1CSC(CC(=O)Nc2ccc(Cl)c(Cl)c2)C(=O)N1 (stereo not drawn),-24.2%
4,COc1ccc(OC)c(NC(=O)CN2CCC(NC(=O)c3ccccc3C)CC2)c1,-12.3%
5,CCc1ccc(N2CCN(C(=O)c3ccc4c(c3)OCO4)CC2)cc1,-50.3%
6,Cc1nn(C)c(Oc2ccc(Cl)cc2)c1C(=O)O,12.8%
7,CCC1(c2ccccc2)NC(=O)N(CC(=O)Nc2ccccc2C(=O)NC2CCCC2)C1=O (stereo not drawn),-53.8%
8,COc1cc2cc(C(c3nnnn3Cc3ccc(F)cc3)N3CCCCCC3)c(=O)[nH]c2cc1OC (stereo not drawn),-74%
9,COc1ccc(N2CCN(C(=O)c3cc(=O)c4cc(C)c(C)cc4o3)CC2)cc1,0.819%
10,CC1(C)COC(c2coc3ccccc3c2=O)OC1,3.85%
11,COCCCNC(=O)c1ccc(-n2nc(C(F)(F)F)cc2-c2cccs2)cc1,-30.6%
12,O=C(CNC(=O)OCc1ccccc1)Nc1ccc(Br)cc1C(=O)c1ccccc1Cl,-40.5%
13,CC1CCN(C(=O)C2CCN(c3nnc(-n4cccc4)s3)CC2)CC1,-12.1%
14,CC(C)(C)NC(=O)[C@@H]1C[C@@H]2CCCC[C@@H]2CN1C[C@@H](O)[C@H](Cc1ccccc1)NC(=O)[C@H](CC(N)=O)NC(=O)c1ccc2ccccc2n1,-9.59%
15,Cc1ccc(C(=O)NCC(=O)O)o1,-5.14%
16,CS(=O)(=O)Oc1ccc(/C=C2\C(=N)N3N=C(CC(=O)N4CCOCC4)SC3=NC2=O)cc1Cl,-2.27%
17,COc1ccc(N=c2cc(-c3ccc(OC)cc3)oc3ccccc23)cc1,4.41%
18,CC(=O)Nc1ccccc1NC(=O)COc1cccc2ccccc12,18.9%
19,COCCN(C(=O)CCC(=O)Nc1ccccn1)C(C(=O)NC(C)C)c1ccc(Cl)cc1 (stereo not drawn),-5.58%
20,CCOc1ccc(/C(O)=C2/C(=O)C(=O)N(CCCN3CCOCC3)C2c2ccc(C)cc2)cc1C (stereo not drawn),23.8%
21,Cl.N=c1c2c(n(Cc3ccccc3)c3c1CCC3)CCC2,-0.485%

row,Compound,"hERG current change (%, negative = inhibition) at 10uM"
1,COC(=O)c1ccc(N2CCN(C)CC2)c(NC(=O)COc2ccc(OC)cc2)c1,-53.5%
2,CSCCC(NC(=O)c1ccccc1)C(=O)N(C)CC(=O)Nc1ccc(N2CCOCC2)cc1 (stereo not drawn),5.72%
3,Cc1cc(S(=O)(=O)N2CCOCC2)ccc1OCC(=O)Nc1ccc(F)cc1,-18.9%
4,COCCn1c(=N)c(C(=O)NCc2ccco2)cc2c(=O)n3ccccc3nc21,-78.1%
5,CCn1cc(C(=O)NCc2ccco2)c2cc(OC)c(OC)cc2c1=O,-20.9%
6,COc1ccccc1OCCOc1ccc(/C=C2\C(=N)N3N=C(S(C)(=O)=O)SC3=NC2=O)cc1,12%
7,CC(=O)c1cccc(N(C(=O)Cn2nnc3ccccc32)C(C(=O)NCc2ccccc2)c2ccccn2)c1 (stereo not drawn),-39%
8,N#Cc1nc(-c2ccccc2Cl)oc1NCc1ccco1,-8.28%
9,O=C(c1cc(=O)c2ccccc2o1)N1CCN(c2cccc(Cl)c2)CC1,-56.4%
10,CCc1ccc(-c2cc(C)no2)cc1S(=O)(=O)NCCN1CCC(C)CC1,-7.14%
11,Cc1c(C(=O)NCc2ccccc2)oc2ccc(S(=O)(=O)N3CCCC3)cc12,2.65%
12,CC(OC(=O)C1=COCCO1)C(=O)NC1CCCCC1C (stereo not drawn),12.7%
13,Cc1c(Cl)cccc1NC(=S)NCCc1ccccn1,9.25%
14,COc1cccc(C2c3[nH]c4ccccc4c3CCN2Cc2cccn2-c2ncccn2)c1 (stereo not drawn),-76.1%
15,O=C(N/C(=C/c1ccc(F)cc1)C(=O)N1CCCCC1)c1ccco1,-18.7%
16,CN1N=C(C(=O)N2CCN(c3ccc([N+](=O)[O-])cc3)CC2)CCC1=O,-73%
17,O=S(=O)(CCc1nc2ccccc2o1)c1ccc2ccccc2c1,7.8%
18,CCN(CC(=O)Nc1ccc2c(c1)OCO2)CC(=O)Nc1ccccc1C(F)(F)F,-14.4%
19,COc1ccc2nc(C)cc(Nc3ccc(C)cc3)c2c1.Cl,-52.8%
20,CC(NC(=S)NC1CCCCC1)c1ccc(C(C)(C)C)cc1 (stereo not drawn),10.6%
21,COC1CCCN(Cc2cn(C)nc2-c2ccc(Oc3ccccc3)cc2)C1 (stereo not drawn),-40.7%
